# Source: PubChem BioAssay (National Center for Advancing Translational Sciences (NCATS))
# HTT cytoprotect = Huntington cell model cytoprotection by ATP luminescence. Potency, µM (highest dose often 56.4 µM), hits mostly activators. PC12 HTT-Q103 induced, cytoprotection, ATP luminescence, 40 h. 230,000 tested, 0.14% active; note: nearly all actives have a fitted effect of over 45% in size
#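 PC12 cells with ecdysone-inducible HTT exon 1 Q103-GFP, induced with 100 nM tebufenozide and co-treated with library compounds in a dose series (1536-well, 1500 cells/well). Cytoprotection read as ATP content by ATPlite luminescence.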
# PNC assembly inh = inhibitors of perinucleolar compartment assembly; activity change (PNC), negative = inhibition, % at 10 µM; 140,000 tested, 3.1% active; PC3M PTB-GFP, PNC prevalence imaging, 16 h; stronger effect = lower value;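 active = readout at or below -70, meaning at least 70% loss of cells showing the perinucleolar compartment, a nuclear body marking cancer cells; inconclusive = readout between -30 and a set limit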
#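 Read-out is percentage of cells bearing a perinucleolar compartment, from automated 20x imaging of fixed, Hoechst-stained PC3M PTB-GFP cells. Cells were seeded 4 h, then exposed 16 h to compound (23 nl of library stock) in duplicate plates.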
# CBFb RUNX1 block = CBF-beta/RUNX1 interaction disruption; AID 1477; 230,000 tested, under 10 active; AlphaScreen CBFb-His/RUNX1-biotin binding, biochemical; Potency, µM (doses to about 59.8 µM), actives largely listed as inhibitors
#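 CBFb-His/RUNX1-biotin, 30 nM each, preincubated 20 min RT; compound 15 min RT; Ni + streptavidin beads 50 ng each, 90 min RT; AlphaScreen read.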
# HPGD inh = HPGD (human) dehydrogenase inhibition; purified HPGD, NADH fluorescence kinetic, PGE2 substrate; Potency, µM, usual class: inhibitors; 150,000 tested, 4.3% active; AID 894; active = well fitted inhibition curve with a large enough effect, not every such curve was filed as active; inconclusive = small, poorly fitted or top-dose-only effect, or another doubt; inactive = no such curve, though single readings can be large or run the other way
# Target sequence (P15428 whole entry, looked up): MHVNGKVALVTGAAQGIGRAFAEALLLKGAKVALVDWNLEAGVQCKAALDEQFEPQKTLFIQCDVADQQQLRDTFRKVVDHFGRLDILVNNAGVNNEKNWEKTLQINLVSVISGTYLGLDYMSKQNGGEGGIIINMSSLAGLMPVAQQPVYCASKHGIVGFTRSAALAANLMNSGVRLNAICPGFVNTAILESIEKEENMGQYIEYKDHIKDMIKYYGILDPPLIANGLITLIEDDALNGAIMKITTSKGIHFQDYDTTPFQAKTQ
#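 20 nM HPGD preincubated 15 min at room temperature with compound in 50 mM Tris-HCl pH 8, 0.01% Tween 20. Started with 1 mM NAD+ and 30 uM prostaglandin E2; NADH fluorescence (360/450 nm) read 5 times over 30-s intervals, last minus first.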
# ALDH1A1 inh = blocks purified human ALDH1A1 activity | AID 1030 | Potency, µM (titrated, usually from 75.3 µM), usual class: inhibitors | 220,000 tested, 7.3% active | Purified ALDH1A1, NADH fluorescence, propionaldehyde substrate | P00352; active = well fitted inhibition curve with a large enough effect, not every such curve was filed as active; inconclusive = small, poorly fitted or top-dose-only effect, or another doubt; inactive = no such curve, though single readings can be large or run the other way
# HttQ103 aggreg = mutant huntingtin aggregation inhibition | PC12 HttQ103-GFP aggregates, Acumen cytometry, 40 h | 220,000 tested, 1.1% active | AID 1688 | Potency, µM (highest dose often 46.1 µM), usual class: inhibitors; note: nearly all actives have a fitted effect of over 60% in size
#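 Aggregate formation scored by laser-scanning cytometer (488 excitation, 500–530 emission) in lysed PC12 cells expressing Q103-GFP after 100 nM tebufenozide induction; library tested in dose series, with ATPLite reagent added in the multiplex.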
# Numbers stand for hits; – = inactive; ? = inconclusive; · = no result shown; [ ] = another dose, or the depositor's remark. Shown are actives, neighbours in structure and some others; about 11% of the full set was active somewhere. Unless noted, calls come from the whole dose curve; as a rule, active = well fitted curve in the direction sought with a large enough effect; inconclusive = small, poorly fitted or top-dose-only effect, or another doubt; inactive = no such curve, though single readings can be large; an effect the other way counts as inactive or inconclusive.
SMILES,HTT cytoprotect,PNC assembly inh,CBFb RUNX1 block,HPGD inh,ALDH1A1 inh,HttQ103 aggreg
c1cncc(CNc2ccc3c(c2)OCO3)c1,–,–,–,–,20µM,–
COc1ccccc1NC(=S)N=Nc1c(O)[nH]c2ccc(Br)cc12,–[10 µM],·,?,·,–,–[9.22 µM]
CCCCOC1CC(c2ccc(OCc3ccc(OC)cc3)c(OC)c2)N(C)O1 (centres undefined),–,·,–,·,–,?
C[C@H](NCCN(C)C)[C@@H]1CCC2C3CCc4cc(O)ccc4[C@H]3CCC21C (some centres undefined),–[10 µM],·,·,–,–[13.5 µM],·
O=C(c1cc([N+](=O)[O-])ccc1N1CCCCC1)N1CCCCC1,–,–,–,?,20µM,–
COc1ccc(/C=C/c2cc(O)cc(O[C@H]3OC(CO)C(O)C(O)C3O)c2)cc1 (some centres undefined),·,·,·,–,–,·
COc1ccccc1N1CCN(C(=O)CSc2nc3ccccc3o2)CC1,–,-82,–,–,8.9µM,–
Nc1nc(CSc2nnnn2-c2ccccc2)nc(N2CCCc3ccccc32)n1,–[0.074 µM],?,–,?,2.8µM,–
COc1ccc(Cc2noc(CN3CCN(Cc4cccc(Cl)c4)CC3)n2)cc1OC,–[10 µM],·,–,·,8.91µM,–[9.22 µM]
C/C(=N\Nc1ccc(S(=O)(=O)N2CCOCC2)cc1[N+](=O)[O-])C(C)C,–,·,–,·,18µM,–
CCCCCCCCCCOc1cc(OCCCCCCCCCC)cc(N(CC(=O)O)CC(=O)O)c1,·,·,–,·,·,·
CCn1nnnc1SCC(=O)NCc1ccc2c(c1)OCO2,–[1.9 µM],–,–,–,–,–
CCN(CC)c1ccc(C=NCCc2ccc(S(N)(=O)=O)cc2)cc1,·,·,–,·,0.13µM,–
COc1ccc(-n2c(N)c(C(=O)NCc3ccco3)sc2=S)cc1,–,–,–,?,?,–
O=S(=O)(NCCSCc1ccc(Cl)cc1Cl)c1ccc2c(c1)OCCO2,–,–,–,–,?,?
CC#C[C@@]1(O)CC[C@@H]2[C@@H]3CCC4=CC(=O)CCC4=C3[C@@H](c3ccc(N(C)C)cc3)C[C@]21C,–[1.9 µM],·,·,·,·,·
COc1cccc([C@@H]2Oc3ccc(OC)cc3/C(=N/O[C@@H](C)c3cc(-c4c(C)cc(C)cc4C)no3)[C@@H]2O)c1,–[10 µM],·,–[13.1 µM],·,–[13.5 µM],·
C=CCN1C(=O)[C@]2(c3ccccc31)C1CCCC=C1C(C#N)=C(N)C2(C#N)C#N (some centres undefined),–,–,–,–,3.98µM,–
O=C(Nc1nc(-c2cccs2)c(C(=O)C(F)(F)F)s1)c1ccco1,–,·,–,·,–,–
Cc1cc(-c2c(C)[nH]n(-c3ccc(Cl)cc3)c2=O)n[nH]1,–,–,?,–,–,11.2µM
CC(C)=NO[C@@H](C)c1cc(-c2c(C)cc(C)cc2C)no1,–[10 µM],·,?,·,–[13.5 µM],·
O=C(CN1CCC(C(O)(c2ccccc2)c2ccccc2)CC1)Nc1cc(Cl)ccc1Cl,–,-100,–,–,?,–
O=C(NNC1=C(C(=O)C(F)(F)F)CCC1)c1cccc(O)c1,–[10 µM],–,–,–,–,?
CCOC(=O)C(NC(C)=O)(Nc1ccc(S(=O)(=O)Nc2cc(C)on2)cc1)C(F)(F)F (centres undefined),–[1.9 µM],–,–,–,–,–
CCOC(=O)c1c(CN2CCOCC2)n(-c2ccccc2)c2cc(Br)c(OC)cc12,–,-92,–,–,?,–
SMILES,HTT cytoprotect,PNC assembly inh,CBFb RUNX1 block,HPGD inh,ALDH1A1 inh,HttQ103 aggreg
O=C(CCCSc1nc2ccccc2[nH]1)Nc1nnc(-c2ccccc2)o1,–[10 µM],–,–,–,–,–
O=C1Nc2ccccc2C(O)(C(=O)NCc2ccco2)N1c1ccc(Cl)c(Cl)c1 (centres undefined),–,–,–,–,25µM,–
Cc1cccc(C(=O)Nc2cccc(OC(=O)c3cccc(C)c3)c2)c1,–,?,–,–,–,–
COc1ccc(Nc2nc3ccccc3nc2NS(=O)(=O)c2cccs2)cc1,–,?,–,–,–,22µM
O=C(CSc1ccc(-c2ccccc2)nn1)Nc1ccc2c(c1)OCCO2,–[10 µM],-113,–,–,–,–
O=C(C1CCCN(S(=O)(=O)c2cnc[nH]2)C1)N(CCc1ccccc1)Cc1ccccc1 (centres undefined),–,–,–,–,11.2µM,–
COc1ccccc1CNc1ncnc2ccc(-c3ccc(N(C)C)cc3)cc12,–,·,·,?,?,·
C#CCOC(=O)CCC(=O)NCCc1ccccc1,–,–,–,–,10µM,–
CCCC/C(=N\NC(=O)c1ccc(Br)o1)c1ccccc1,·,-113.8,–,–,–,–
